# Measurements taken from PMC5700166.
# What was measured:
# [1] = target: T1, GST-Nv-NF-kB (Ser allele) (Nematostella vectensis, UniProt A7UNT2 2-411); experiment: protein-binding microarray (PBM); PBM: ~300 nM protein, 6 mM HEPES pH 7.8, 80 mM KCl, 0.5 mM EDTA, 0.5 mM EGTA, 6% glycerol, 35 ng/ul poly-dIdC, 1% milk, 1 h, room temperature; Ap Aiptasia and Nv Nematostella (sea anemones) / Co Capsaspora / Aq Amphimedon (sponge) / Dm Drosophila / Hu human; RHD is the Rel homology domain; high values mean tight binding; conditions: dsDNA, one strand shown
# T1 sequence: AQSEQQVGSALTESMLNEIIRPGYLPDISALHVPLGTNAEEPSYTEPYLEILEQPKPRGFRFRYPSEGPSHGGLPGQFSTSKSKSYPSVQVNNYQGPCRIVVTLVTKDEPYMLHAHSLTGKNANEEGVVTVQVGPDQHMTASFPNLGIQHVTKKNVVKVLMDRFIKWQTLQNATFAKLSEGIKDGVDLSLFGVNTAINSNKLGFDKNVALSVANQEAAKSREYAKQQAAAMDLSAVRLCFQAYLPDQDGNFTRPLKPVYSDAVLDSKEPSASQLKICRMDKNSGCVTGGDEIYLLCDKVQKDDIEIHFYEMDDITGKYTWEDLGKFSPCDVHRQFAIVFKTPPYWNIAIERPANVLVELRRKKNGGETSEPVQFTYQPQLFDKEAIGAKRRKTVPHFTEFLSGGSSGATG
# GST-Hu-p50 = GST-Hu-p50 (Homo sapiens, UniProt P19838 7-356); experiment: as above; conditions: dsDNA, one strand shown
# GST-Hu-p50, sequence (P19838 7-356): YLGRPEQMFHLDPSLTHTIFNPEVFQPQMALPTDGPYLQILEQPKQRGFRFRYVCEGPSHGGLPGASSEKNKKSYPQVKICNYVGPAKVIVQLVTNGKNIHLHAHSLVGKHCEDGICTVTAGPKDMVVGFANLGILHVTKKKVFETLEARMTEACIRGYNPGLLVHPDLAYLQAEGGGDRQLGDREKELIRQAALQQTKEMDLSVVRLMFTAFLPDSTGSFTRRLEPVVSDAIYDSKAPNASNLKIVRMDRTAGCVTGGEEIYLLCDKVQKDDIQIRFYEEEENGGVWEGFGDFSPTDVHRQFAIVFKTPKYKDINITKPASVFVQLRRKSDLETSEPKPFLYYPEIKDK
Sequence,binding signal [1],binding signal (GST-Hu-p50)
CCGATTAACATCAAATTGCCCCCTGATGTTAATCGGGTCTTGATTCGCTTGACGCTGCTG,4.54 z-score,4.59 z-score
CCGATTAACATCAAGAAATTTCCTGATGTTAATCGGGTCTTGATTCGCTTGACGCTGCTG,1.55 z-score,1.76 z-score
CCGATTAACATCACCAAATTCCCTGATGTTAATCGGGTCTTGATTCGCTTGACGCTGCTG,6.26 z-score,4.49 z-score
CCGATTAACATCAGGGAATTCACTGATGTTAATCGGGTCTTGATTCGCTTGACGCTGCTG,4.73 z-score,4.11 z-score
CCGATTAACATCAGGACTTTACCTGATGTTAATCGGGTCTTGATTCGCTTGACGCTGCTG,2.66 z-score,2.67 z-score
CCGATTAACATCAGGGGAGCACCTGATGTTAATCGGGTCTTGATTCGCTTGACGCTGCTG,3.94 z-score,4.33 z-score
CCGATTAACATCAGGGGGATGTATGATGTTAATCGGGTCTTGATTCGCTTGACGCTGCTG,5.85 z-score,4.84 z-score
CCGATTAACATCACATCTTTCCCTGATGTTAATCGGGTCTTGATTCGCTTGACGCTGCTG,4.65 z-score,2.43 z-score
CCGATTAACATCAGGGACTCCCATGATGTTAATCGGGTCTTGATTCGCTTGACGCTGCTG,3.88 z-score,3.34 z-score
CCGATTAACATCATAAGGGGTGTTGATGTTAATCGGGTCTTGATTCGCTTGACGCTGCTG,1.09 z-score,1.44 z-score
CCGATTAACATCAGGTAACTACCTGATGTTAATCGGGTCTTGATTCGCTTGACGCTGCTG,1.88 z-score,1.3 z-score
CCGATTAACATCACACCACCCCCTGATGTTAATCGGGTCTTGATTCGCTTGACGCTGCTG,3.35 z-score,3.65 z-score
CCGATTAACATCAGGGAACTACCTGATGTTAATCGGGTCTTGATTCGCTTGACGCTGCTG,4.46 z-score,3.92 z-score
CCGATTAACATCAGATACCCCCCTGATGTTAATCGGGTCTTGATTCGCTTGACGCTGCTG,4.05 z-score,4.1 z-score
CCGATTAACATCAATGGGAAAATTGATGTTAATCGGGTCTTGATTCGCTTGACGCTGCTG,5.32 z-score,3.49 z-score
CCGATTAACATCAAAAATCCCTATGATGTTAATCGGGTCTTGATTCGCTTGACGCTGCTG,4.2 z-score,4.72 z-score
CCGATTAACATCAAAAATCCCATTGATGTTAATCGGGTCTTGATTCGCTTGACGCTGCTG,1.88 z-score,3.48 z-score

Sequence,binding signal [1],binding signal (GST-Hu-p50)
CCGATTAACATCACAGTACCCCCTGATGTTAATCGGGTCTTGATTCGCTTGACGCTGCTG,3.98 z-score,3.45 z-score
CCGATTAACATCAGGAGATTCCCTGATGTTAATCGGGTCTTGATTCGCTTGACGCTGCTG,4.04 z-score,4.59 z-score
CCGATTAACATCACTTGGGAAACTGATGTTAATCGGGTCTTGATTCGCTTGACGCTGCTG,2.07 z-score,1.38 z-score
CCGATTAACATCAGGCAAGTCCCTGATGTTAATCGGGTCTTGATTCGCTTGACGCTGCTG,3.07 z-score,3.44 z-score
CCGATTAACATCACGGAATTACCTGATGTTAATCGGGTCTTGATTCGCTTGACGCTGCTG,3.86 z-score,2.38 z-score
CCGATTAACATCACGGGAAGTCCTGATGTTAATCGGGTCTTGATTCGCTTGACGCTGCTG,1.71 z-score,1.59 z-score
CCGATTAACATCAGGGGTTTACCTGATGTTAATCGGGTCTTGATTCGCTTGACGCTGCTG,4.43 z-score,4.94 z-score
CCGATTAACATCAGGAATATACCTGATGTTAATCGGGTCTTGATTCGCTTGACGCTGCTG,1.48 z-score,1.06 z-score
CCGATTAACATCAGGGGAGGAAATGATGTTAATCGGGTCTTGATTCGCTTGACGCTGCTG,4.9 z-score,3.1 z-score
CCGATTAACATCAGGAAAAACCCTGATGTTAATCGGGTCTTGATTCGCTTGACGCTGCTG,3.96 z-score,4.56 z-score
CCGATTAACATCAGAAATTCCCATGATGTTAATCGGGTCTTGATTCGCTTGACGCTGCTG,5.93 z-score,4.64 z-score
CCGATTAACATCAGGGGGGGTGATGATGTTAATCGGGTCTTGATTCGCTTGACGCTGCTG,3.98 z-score,4.13 z-score
CCGATTAACATCAAGGGATTCCCTGATGTTAATCGGGTCTTGATTCGCTTGACGCTGCTG,4.98 z-score,3.73 z-score
CCGATTAACATCAAAACAACCCCTGATGTTAATCGGGTCTTGATTCGCTTGACGCTGCTG,2.19 z-score,3.88 z-score
CCGATTAACATCAGGCTTTCCCATGATGTTAATCGGGTCTTGATTCGCTTGACGCTGCTG,1.98 z-score,1.36 z-score
CCGATTAACATCACATATACCCCTGATGTTAATCGGGTCTTGATTCGCTTGACGCTGCTG,1.38 z-score,2.14 z-score
